Test results published in PubChem BioAssay (NCATS).
Results filed as inconclusive are left out. The source made the active and inactive calls. The call rests on the fitted dose curve; in most records, active means well fitted inhibition curve with a large enough effect; inconclusive means small, poorly fitted or top-dose-only effect; inactive means flat fitted curve, though single readings scatter.

Test system: CP238
Assay: qHTS profiling for inhibitors of Plasmodium falciparum proliferation (AID 504749); further: nearly all actives have a fitted effect of over 60% in size;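 on activity, negative = inhibition: 0% = DMSO vehicle and full inhibition = artemisinin control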
Settings: P. falciparum in erythrocytes, SYBR Green DNA, 72 h; series mostly up to 28.7 µM; activity, negative = inhibition: at the top concentration
How it was run: (§1)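 Each compound contacts P. falciparum-infected red blood cells for 72 h at 37 C; lysis buffer (Tris, EDTA, saponin, Triton X, SYBR Green I) is added and fluorescence measured next morning; values normalized to controls.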
Potency means the concentration at half of the fitted maximal effect.

activity, negative = inhibition, inactive:
OCCN1CC(O)C(O)C(O)C1CO (centres undefined) 3.73%, CC(CCC(=O)O)C1CCC2C3C(=O)C[C@@H]4CC(=O)CC[C@@]4(C)C3CC(=O)[C@]12C (some centres undefined) -5.41%, O=C(OC[C@@H]1O[C@@](O)(COC(=O)c2cccnc2)[C@H](OC(=O)c2cccnc2)[C@H]1OC(=O)c1cccnc1)c1cccnc1 -11.6%, O=[N+]([O-])O[C@H]1CO[C@H]2[C@@H]1OC[C@H]2O 10.5%, COc1cccc(OC)c1C(=O)NC1C(=O)N2C1SC(C)(C)C2C(=O)O (centres undefined) 6.86%, NC[C@@H]1O[C@H](OC2[C@@H](CO)O[C@@H](OC3[C@H](O)[C@H](N)C[C@H](N)[C@H]3OC3O[C@H](CO)[C@@H](O)[C@H](O)[C@@H]3N)[C@H]2O)C(N)[C@H](O)[C@@H]1O (some centres undefined) 20.9%, Cc1ccc(S(=O)(=O)NC(=O)NC(C)Cc2ccccc2)cc1 (centres undefined) 2.68%, OCCOC[C@H]1O[C@H](OCCO)[C@H](OCCO)[C@@H](OCCO)[C@@H]1OCCO (tested in a mixture with another compound) 7.04%, C[S+](C)CC[C@H](N)C(=O)O 8.05%, CC[C@@H]1/C=C(\C)C[C@H](C)C[C@H](OC)[C@H]2O[C@@](O)(C(=O)C(=O)N3CCCC[C@H]3C(=O)O[C@H](/C(C)=C/[C@@H]3CC[C@H](Cl)[C@H](OC)C3)[C@H](C)[C@@H](O)CC1=O)[C@H](C)C[C@@H]2OC 2.89%, NC(=O)C1CC2(NC(=O)NC2=O)c2cc(F)ccc2O1 (centres undefined) 9.81%, CN1[C@@H]2CC[C@@H]1CC(OC(=O)[C@H](CO)c1ccccc1)C2 (some centres undefined) 1.38%, CCCCCCCCCCCC(=O)OCC(O)C1OCC(O)C1O (centres undefined) 0.935%, C/C1=C2/[N-]C(C(CC(N)=O)[C@@]2(C)CCC(=O)NCC(C)OP(=O)([O-])O[C@H]2[C@@H](O)[C@@H](n3cnc4cc(C)c(C)cc43)O[C@@H]2CO)[C@]2(C)N=C(/C(C)=C3N=C(/C=C4N=C1C(CCC(N)=O)C\4(C)C)[C@@H](CCC(N)=O)[C@]\3(C)CC(N)=O)[C@@H](CCC(N)=O)[C@]2(C)CC(N)=O.CC(=O)O.[Co] (some centres undefined) -0.496%, CC1(C)OC[C@@H]2O[C@@]3(C(=O)O)OC(C)(C)O[C@@H]3[C@@H]2O1 3.85%, Cc1ccccc1N1C(=O)c2cc(N)ccc2N/C1=C\F -7.25%, O=C1C(I)=CC(=C(c2cc(I)c(O)c(I)c2)c2ccccc2C(=O)O)C=C1I -0.417%, NC(=O)NC(CCC(=O)O)C(=O)O (centres undefined) 10.8%, CC(=O)OCC(=O)[C@@]1(O)CCC2C3C[C@H](C)C4=CC(=O)C=CC4(C)C3C(O)CC21C (some centres undefined) 0.903%, CC1(C)C2CC[C@]1(C)[C@@H](O)C2 3.4%, OCC1O[C@H](Oc2ccc(O)cc2)C(O)C(O)C1O (some centres undefined) -1.93%, Nc1nc(F)nc2c1ncn2[C@@H]1O[C@H](CO)[C@@H](O)[C@H]1O 5.82%, CC1OC(OC2CCC3(C)C(CCC4C3CC(O)C3(C)C(C5=CC(=O)OC5)CCC43O)C2)CC(O)C1OC1CC(O)C(OC2CC(O)C(OC3OC(CO)C(O)C(O)C3O)C(C)O2)C(C)O1 (centres undefined) 0.196%, CC1OC(OCC2OC(Oc3c(-c4ccc(OCCO)c(OCCO)c4)oc4cc(OCCO)cc(O)c4c3=O)C(O)C(O)C2O)[C@@H](O)C(O)C1O (some centres undefined) -20.1%

Potency, active:
COc1cc2c(cc1O)CCN[C@@]21CS[C@H]2c3c(OC(C)=O)c(C)c4c(c3C(COC1=O)N1C2C2c3c(cc(C)c(OC)c3O)CC([C@@H]1O)N2C)OCO4 (some centres undefined) 0.9 nM, C[n+]1c2cc(N)ccc2cc2ccc(N)cc21 708 nM, CC[C@@]1(O)C[C@H](O[C@H]2C[C@@H](N(C)C)[C@@H](O[C@H]3C[C@@H](O)[C@@H](O[C@H]4CCC(=O)[C@@H](C)O4)[C@@H](C)O3)[C@@H](C)O2)c2c(cc3c(c2O)C(=O)c2c(O)cccc2C3=O)[C@H]1C(=O)OC 178 nM, CCC(C(=O)O)C1OC(C(C)C(O)C(C)C(=O)C(CC)C2OC3(C=CC(O)C4(CCC(C)(C5CCC(O)(CC)C(C)O5)O4)O3)C(C)CC2C)C(C)CC1C (centres undefined) 199 nM, COC1CC2CCC(C)[C@](O)(O2)C(=O)C(=O)N2CCCCC2C(=O)OC(C(C)CC2CCC(O)C(OC)C2)CC(=O)C(C)/C=C(/C)C(O)C(OC)C(=O)C(C)CC(C)C=CC=C/C=C\1C (some centres undefined) 3160 nM, CN[C@H](C)CCC=C(C)C 355 nM

Test system: CP247
Assay: as above
Settings: P. falciparum in erythrocytes, SYBR Green DNA, 72 h; series mostly up to 28.7 µM; activity, negative = inhibition: at the top concentration
How it was run: as §1

activity, negative = inhibition, inactive:
CCCCCCCCCCCCCCCC(=O)OC[C@H](O)[C@H]1OC[C@@H](O)[C@@H]1O 3.58%, C[C@H]1OC(OC2C(O)[C@@H](O)C(OC3C(O)[C@@H](O)C(O)O[C@@H]3CO)O[C@@H]2CO)[C@H](O)C(O)C1N[C@H]1C=C(CO)[C@@H](O)[C@H](O)C1O (some centres undefined) 7.79%, CCN(CC)CC(=O)Nc1c(C)cc(C)cc1C -5.44%, CC(=O)N[C@H]1[C@H](O[C@@H]2c3ccc(c(Cl)c3)Oc3cc4cc(c3O[C@@H]3O[C@H](CO)[C@@H](O)[C@H](O)C3C)Oc3ccc(cc3Cl)C[C@H]3NC(=O)[C@@H](N)c5ccc(O)c(c5)Oc5cc(O)cc(c5)[C@H](NC3=O)C(=O)N[C@H]4C(=O)N[C@H]3C(=O)N[C@@H]2C(=O)N[C@@H](C(=O)O)c2cc(O)cc(O[C@H]4O[C@H](CO)[C@@H](O)C(O)[C@@H]4O)c2-c2cc3ccc2O)O[C@H](CO)[C@@H](O)[C@@H]1O (some centres undefined) 13.5% [at 12.8 µM], NC(=O)c1ncn(C2OC(CO)C(O)C2O)c1N (centres undefined) 6.15%, CC1(Cn2ccnn2)[C@H](C(=O)O)N2C(=O)C[C@H]2S1(=O)=O (some centres undefined) 7.19%, CN(C)CC/C=C1\c2ccccc2COc2ccc(CC(=O)O)cc21 0.494%, CCCC(=O)O[C@]1(C(=O)COC(C)=O)CC[C@H]2C3C[C@H](F)C4=CC(=O)C=CC4(C)[C@@]3(F)[C@@H](O)CC21C (some centres undefined) -7.64%, OCCN1CC(O)C(O)C(O)C1CO (centres undefined) 5.95%, CC(CCC(=O)O)C1CCC2C3C(=O)C[C@@H]4CC(=O)CC[C@@]4(C)C3CC(=O)[C@]12C (some centres undefined) -8.91%, O=C(OC[C@@H]1O[C@@](O)(COC(=O)c2cccnc2)[C@H](OC(=O)c2cccnc2)[C@H]1OC(=O)c1cccnc1)c1cccnc1 1.57%, O=[N+]([O-])O[C@H]1CO[C@H]2[C@@H]1OC[C@H]2O 14%, COc1cccc(OC)c1C(=O)NC1C(=O)N2C1SC(C)(C)C2C(=O)O (centres undefined) 0.548%, NC[C@@H]1O[C@H](OC2[C@@H](CO)O[C@@H](OC3[C@H](O)[C@H](N)C[C@H](N)[C@H]3OC3O[C@H](CO)[C@@H](O)[C@H](O)[C@@H]3N)[C@H]2O)C(N)[C@H](O)[C@@H]1O (some centres undefined) 20.1%, Cc1ccc(S(=O)(=O)NC(=O)NC(C)Cc2ccccc2)cc1 (centres undefined) 6.82%, OCCOC[C@H]1O[C@H](OCCO)[C@H](OCCO)[C@@H](OCCO)[C@@H]1OCCO (tested in a mixture with another compound) 3.87%, C[S+](C)CC[C@H](N)C(=O)O 10.3%, CC[C@@H]1/C=C(\C)C[C@H](C)C[C@H](OC)[C@H]2O[C@@](O)(C(=O)C(=O)N3CCCC[C@H]3C(=O)O[C@H](/C(C)=C/[C@@H]3CC[C@H](Cl)[C@H](OC)C3)[C@H](C)[C@@H](O)CC1=O)[C@H](C)C[C@@H]2OC 8.3%, NC(=O)C1CC2(NC(=O)NC2=O)c2cc(F)ccc2O1 (centres undefined) -25.4%, CN1[C@@H]2CC[C@@H]1CC(OC(=O)[C@H](CO)c1ccccc1)C2 (some centres undefined) 6.09%, CCCCCCCCCCCC(=O)OCC(O)C1OCC(O)C1O (centres undefined) 8.13%, C/C1=C2/[N-]C(C(CC(N)=O)[C@@]2(C)CCC(=O)NCC(C)OP(=O)([O-])O[C@H]2[C@@H](O)[C@@H](n3cnc4cc(C)c(C)cc43)O[C@@H]2CO)[C@]2(C)N=C(/C(C)=C3N=C(/C=C4N=C1C(CCC(N)=O)C\4(C)C)[C@@H](CCC(N)=O)[C@]\3(C)CC(N)=O)[C@@H](CCC(N)=O)[C@]2(C)CC(N)=O.CC(=O)O.[Co] (some centres undefined) -20.2%, CC1(C)OC[C@@H]2O[C@@]3(C(=O)O)OC(C)(C)O[C@@H]3[C@@H]2O1 7.79%, Cc1ccccc1N1C(=O)c2cc(N)ccc2N/C1=C\F -5.03%, O=C1C(I)=CC(=C(c2cc(I)c(O)c(I)c2)c2ccccc2C(=O)O)C=C1I 2.33%, NC(=O)NC(CCC(=O)O)C(=O)O (centres undefined) -0.282%, CC(=O)OCC(=O)[C@@]1(O)CCC2C3C[C@H](C)C4=CC(=O)C=CC4(C)C3C(O)CC21C (some centres undefined) 2.52%

Potency, active:
CCCCC(=O)OCC(=O)[C@]1(O)Cc2c(O)c3c(c(O)c2[C@H](OC2CC(NC(=O)C(F)(F)F)C(O)C(C)O2)C1)C(=O)c1c(OC)cccc1C3=O (some centres undefined) 3160 nM, C[C@H]1[C@@H](OC(=O)CCC(=O)O)OC2OC3(C)CC[C@H]4[C@H](C)CC[C@@H]1[C@@]24OO3 (some centres undefined) 5 nM, COc1cc2c(cc1O)CCN[C@@]21CS[C@H]2c3c(OC(C)=O)c(C)c4c(c3C(COC1=O)N1C2C2c3c(cc(C)c(OC)c3O)CC([C@@H]1O)N2C)OCO4 (some centres undefined) 1.1 nM, C[n+]1c2cc(N)ccc2cc2ccc(N)cc21 1120 nM, CC[C@@]1(O)C[C@H](O[C@H]2C[C@@H](N(C)C)[C@@H](O[C@H]3C[C@@H](O)[C@@H](O[C@H]4CCC(=O)[C@@H](C)O4)[C@@H](C)O3)[C@@H](C)O2)c2c(cc3c(c2O)C(=O)c2c(O)cccc2C3=O)[C@H]1C(=O)OC 251 nM, CCC(C(=O)O)C1OC(C(C)C(O)C(C)C(=O)C(CC)C2OC3(C=CC(O)C4(CCC(C)(C5CCC(O)(CC)C(C)O5)O4)O3)C(C)CC2C)C(C)CC1C (centres undefined) 112 nM, COC1CC2CCC(C)[C@](O)(O2)C(=O)C(=O)N2CCCCC2C(=O)OC(C(C)CC2CCC(O)C(OC)C2)CC(=O)C(C)/C=C(/C)C(O)C(OC)C(=O)C(C)CC(C)C=CC=C/C=C\1C (some centres undefined) 3160 nM
